PubChem BioAssay (NCI)
About 83,000 compounds went through this panel and 20% of them were active in at least one assay; those are over-represented in the sample as a whole.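 Growth was measured after 48 h exposure to one concentration of compound in 96-well plates. Values under 10 count as active.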 Unmarked numbers belong to inactive results. The source made the active and inactive calls.

Assays:
Experiment in all cases: NCI-60 one-dose screen, 48 h (100 = growth as untreated, 0 = no growth, -100 = all killed)
Conditions in all cases: 10 µM unless noted
NCI-H23 lung = system: NCI-H23 lung
NCI-H226 lung = system: NCI-H226 lung
NCI-H322M lung = system: NCI-H322M lung
NCI-H460 lung = system: NCI-H460 lung
HOP-92 NSCLC = system: HOP-92 NSCLC
NCI-H522 lung = system: NCI-H522 lung
A549/ATCC NSCLC = system: A549/ATCC NSCLC
786-0 renal = system: 786-0 renal
COLO 205 colon = system: COLO 205 colon

Row | SMILES | growth (NCI-H23 lung) | growth (NCI-H226 lung) | growth (NCI-H322M lung) | growth (NCI-H460 lung) | growth (HOP-92 NSCLC) | growth (NCI-H522 lung) | growth (A549/ATCC NSCLC) | growth (786-0 renal) | growth (COLO 205 colon)
1 | C=C(C)[C@@H]1CC[C@]2(C(=O)NCCCCCCN(CCCN)CCCN)CC[C@]3(C)[C@H](CC[C@@H]4[C@@]5(C)CC[C@H](OCCCN)C(C)(C)[C@@H]5CC[C@]43C)[C@@H]12 | 77.4% [100 µM] | 111% [100 µM] | 80.7% [100 µM] | -16.2% [100 µM] (active) | 76.1% [100 µM] | 88.8% [100 µM] | 46.2% [100 µM] | 61.9% [100 µM] | 18.9% [100 µM]
2 | Cn1cc(-c2nnc(-c3cn(C)c4ncccc34)o2)c2ccccc21 | 51.3% | 64.9% | 75.8% | 23.7% | 7.94% (active) |  | 36% | 59.7% | 25.7%
3 | CCNC(=O)N1CCc2c(Cl)c3c(c(OC)c2[C@@H]1[C@H]1OCc2c1ccc(OC)c2OC)OCCO3 | 32.6% | 60.1% | 30.1% | 9.88% (active) | 44.5% | 11.6% | 35.2% | 26.9% | -11% (active)
4 | O=C1NC(=O)c2cc([N+](=O)[O-])cc3cccc1c23 | 97.6% | 106% | 89% | 98.5% | 80.2% | 77.5% | 89.7% | 98.6% | 105%
5 | C=C(C)[C@@H]1CC[C@]2(C(=O)NCCNCCNCCN)CC[C@]3(C)[C@H](CC[C@@H]4[C@@]5(C)CCC(=O)C(C)(C)[C@@H]5CC[C@]43C)[C@@H]12 | -35.2% [100 µM] (active) | 74.3% [100 µM] | -81.1% [100 µM] (active) | -90.9% [100 µM] (active) | -65.2% [100 µM] (active) | -69.7% [100 µM] (active) | -76.5% [100 µM] (active) | -84.5% [100 µM] (active) | -47.5% [100 µM] (active)
6 | COc1ccc(NC(=S)NNc2ccc(-c3ccc(OC)c(OC)c3)nn2)cc1 | 106% | 107% | 96.7% | 99.7% | 106% | 97.9% | 110% | 101% | 112%
7 | CCOC(=O)C(=Cc1ccccc1[N+](=O)[O-])C(=O)OCC | 14.4% | 42.3% | 89.2% | 49.5% | 9.84% (active) | -1.64% (active) | 53.6% | 28.2% | -42.2% (active)
8 | O=S(=O)(/N=c1/n(-c2ccccc2)nc2n1CCN2C1=NCCN1)c1ccc(-c2ccccc2)cc1 | 101% | 101% | 104% | 94.8% | 82.3% | 106% | 90.1% | 89% | 109%
9 | Cc1nc(Cl)cc(N(c2cc(Cl)nc(C)n2)c2ncc(C(=O)Nc3c(C)cccc3Cl)s2)n1 | 78.2% | 59.3% | 52.2% | 59.5% | -33.5% (active) | 53.7% | 50.5% | 40.1% | 67.7%
